Reference: PubChem BioAssay (NCI)
Compounds without any hit were thinned out: in the full panel of roughly 83,000, 20% have a hit.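 Cells were grown in 96-well plates and exposed to the test compound at a single concentration for 48 hours; results are reported as percent growth, with values below 10 considered active.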 Calls of active or inactive are those of the source.

What was measured:
Experiment in all cases: NCI-60 one-dose screen, 48 h (100 = growth as untreated, 0 = no growth, -100 = all killed)
Conditions in all cases: 10 µM unless noted
OVCAR-8 ovarian = test system: OVCAR-8 ovarian
OVCAR-5 ovarian = test system: OVCAR-5 ovarian
OVCAR-4 ovarian = test system: OVCAR-4 ovarian
SK-OV-3 ovarian = test system: SK-OV-3 ovarian
IGROV1 ovarian = test system: IGROV1 ovarian
OVCAR-3 ovarian = test system: OVCAR-3 ovarian
HS 578T breast = test system: HS 578T breast
NCI/ADR-RES ovarian = test system: NCI/ADR-RES ovarian
T-47D breast = test system: T-47D breast
BT-549 breast = test system: BT-549 breast
MDA-MB-435 melanoma = test system: MDA-MB-435 melanoma
MCF7 breast = test system: MCF7 breast
HCT-116 colon = test system: HCT-116 colon
HCC-2998 colon = test system: HCC-2998 colon
KM12 colon = test system: KM12 colon
SW-620 colon = test system: SW-620 colon
RPMI-8226 leukemia = test system: RPMI-8226 leukemia

Measured: growth

Cn1cc(C=O)c2ccccc21
inactive: OVCAR-8 ovarian 95.2% | OVCAR-5 ovarian 101% | OVCAR-4 ovarian 101% | SK-OV-3 ovarian 101% | IGROV1 ovarian 88.6% | OVCAR-3 ovarian 106% | HS 578T breast 107% | NCI/ADR-RES ovarian 100% | T-47D breast 102% | BT-549 breast 106% | MDA-MB-435 melanoma 106% | MCF7 breast 99.3% | HCT-116 colon 102% | HCC-2998 colon 100% | KM12 colon 102%

Cc1nn(-c2ccc(Cl)cc2)c(=O)n1CCOc1ccccc1Cl
inactive: OVCAR-8 ovarian 92.7% | OVCAR-5 ovarian 102% | OVCAR-4 ovarian 68.1% | SK-OV-3 ovarian 92.9% | IGROV1 ovarian 117% | OVCAR-3 ovarian 121% | HS 578T breast 90.3% | NCI/ADR-RES ovarian 89.9% | T-47D breast 79.5% | BT-549 breast 94.4% | MDA-MB-435 melanoma 107% | SW-620 colon 103% | MCF7 breast 98.3% | HCT-116 colon 74% | HCC-2998 colon 106% | KM12 colon 101%

COc1ccc2c(c1)C=CC(C#N)N2C(=O)c1ccccc1 (configuration not stated)
inactive: RPMI-8226 leukemia 22% | OVCAR-8 ovarian 15.4% | OVCAR-5 ovarian 47.1% | OVCAR-4 ovarian 25.4% | SK-OV-3 ovarian 43.5% | HS 578T breast 14.9% | T-47D breast 69.8% | SW-620 colon 21.6% | MCF7 breast 15% | HCC-2998 colon 18.6% | KM12 colon 13.4%
active: OVCAR-3 ovarian -23.7% | NCI/ADR-RES ovarian 6.62% | BT-549 breast 0.256% | MDA-MB-435 melanoma -52.4% | HCT-116 colon 8.13%

CCC(c1cccc(Br)c1)C(C(=O)O)c1ccc(OC)cc1 (configuration not stated)
inactive: RPMI-8226 leukemia 101% | OVCAR-8 ovarian 107% | OVCAR-5 ovarian 109% | SK-OV-3 ovarian 107% | IGROV1 ovarian 99.3% | OVCAR-3 ovarian 110% | HS 578T breast 91.4% | NCI/ADR-RES ovarian 103% | T-47D breast 108% | BT-549 breast 113% | MDA-MB-435 melanoma 29.9% | SW-620 colon 93.2% | MCF7 breast 93% | HCT-116 colon 112% | HCC-2998 colon 93.5% | KM12 colon 83.3%

O=C(O)c1ccc(-n2cc(CNc3ccc(C(F)(F)F)cc3)c(-c3ccccc3)n2)cc1
inactive: RPMI-8226 leukemia 76.6% | OVCAR-8 ovarian 79.8% | OVCAR-5 ovarian 119% | SK-OV-3 ovarian 103% | IGROV1 ovarian 111% | OVCAR-3 ovarian 96.1% | HS 578T breast 93.7% | NCI/ADR-RES ovarian 101% | T-47D breast 79.2% | BT-549 breast 99.1% | MDA-MB-435 melanoma 90.8% | SW-620 colon 98.2% | MCF7 breast 81.8% | HCT-116 colon 101% | HCC-2998 colon 108% | KM12 colon 84.7%

COc1cccc(NC(=O)c2sc3nc4c(cc3c2N)CCCC4)c1
inactive: OVCAR-8 ovarian 25.8% | OVCAR-5 ovarian 38.6% | SK-OV-3 ovarian 28.7% | IGROV1 ovarian 37.1% | HS 578T breast 48% | T-47D breast 41.5% | BT-549 breast 66.7% | SW-620 colon 32.1% | MCF7 breast 13.2% | HCT-116 colon 20.7% | HCC-2998 colon 24.4% | KM12 colon 23.1%
active: RPMI-8226 leukemia -4.6% | NCI/ADR-RES ovarian -12.1% | MDA-MB-435 melanoma -40.2%

CCNCc1ccncc1
inactive: OVCAR-8 ovarian 103% | OVCAR-5 ovarian 112% | OVCAR-4 ovarian 97.8% | SK-OV-3 ovarian 94.7% | IGROV1 ovarian 111% | OVCAR-3 ovarian 110% | HS 578T breast 103% | NCI/ADR-RES ovarian 106% | T-47D breast 96.9% | BT-549 breast 114% | SW-620 colon 100% | MCF7 breast 96.6% | HCT-116 colon 104% | HCC-2998 colon 99.5% | KM12 colon 106%

COC(=O)c1ccc(C)cc1
inactive: RPMI-8226 leukemia 102% | OVCAR-8 ovarian 103% | OVCAR-5 ovarian 110% | SK-OV-3 ovarian 99.6% | OVCAR-3 ovarian 106% | HS 578T breast 99.5% | NCI/ADR-RES ovarian 106% | T-47D breast 91.4% | BT-549 breast 120% | MDA-MB-435 melanoma 101% | SW-620 colon 101% | MCF7 breast 91.7% | HCT-116 colon 101% | HCC-2998 colon 109% | KM12 colon 108%

O=C(NCCCN1CCN(CCCNC(=O)C2CCCCC2)CC1)C1CCCCC1
inactive: OVCAR-8 ovarian 101% | OVCAR-5 ovarian 104% | OVCAR-4 ovarian 102% | SK-OV-3 ovarian 91.6% | IGROV1 ovarian 104% | HS 578T breast 102% | NCI/ADR-RES ovarian 112% | T-47D breast 90% | BT-549 breast 96.4% | MDA-MB-435 melanoma 96.4% | SW-620 colon 95% | MCF7 breast 95.7% | HCT-116 colon 95.6% | HCC-2998 colon 99.9% | KM12 colon 104%

Cc1c(C2=NNC(c3ccc4c(c3)OCO4)C2)[n+]([O-])c2ccccc2[n+]1[O-] (configuration not stated)
inactive: RPMI-8226 leukemia 98.9% | OVCAR-8 ovarian 109% | OVCAR-5 ovarian 91.9% | SK-OV-3 ovarian 97.1% | IGROV1 ovarian 84.4% | OVCAR-3 ovarian 93.4% | HS 578T breast 94.3% | NCI/ADR-RES ovarian 95.4% | T-47D breast 92.3% | BT-549 breast 91% | MDA-MB-435 melanoma 108% | SW-620 colon 98.4% | MCF7 breast 92.8% | HCT-116 colon 99.2% | HCC-2998 colon 84.2% | KM12 colon 113%

c1cncc(CNc2ccccc2-c2nnc(Nc3ccc4c(c3)OCCO4)o2)c1
inactive: OVCAR-8 ovarian 27.1% | OVCAR-5 ovarian 43.9% | OVCAR-4 ovarian 44% | IGROV1 ovarian 40.9% | HS 578T breast 77.9% | T-47D breast 73.6% | BT-549 breast 16.6% | SW-620 colon 23.2% | MCF7 breast 20.9%
active: SK-OV-3 ovarian -4.48% | OVCAR-3 ovarian -50.3% | NCI/ADR-RES ovarian 6.09% | MDA-MB-435 melanoma -20.3% | HCT-116 colon 9.5% | HCC-2998 colon 9.58% | KM12 colon 3.03%

Cc1cc(C(=O)O)c(N)c(C)n1
inactive: RPMI-8226 leukemia 103% | OVCAR-8 ovarian 112% | OVCAR-5 ovarian 111% | OVCAR-4 ovarian 102% | SK-OV-3 ovarian 129% | OVCAR-3 ovarian 110% | HS 578T breast 101% | NCI/ADR-RES ovarian 108% | T-47D breast 112% | BT-549 breast 106% | MDA-MB-435 melanoma 107% | SW-620 colon 106% | MCF7 breast 93.6% | HCT-116 colon 102% | HCC-2998 colon 111% | KM12 colon 110%
